These results are taken from PubChem BioAssay.

The nature of assay [1]: Wnt pathway potentiators raising nuclear beta-catenin – imaging, WNT3A-conditioned medium, mouse C2C12, NPC library, primary screen (AID 1117326). Also: reference of the scale not given here. The following applies: stronger effect = higher value.
The nature of assay [2]: stimulators of insulin release from INS-1E, primary screen, cell-based, 5 mM glucose, NPC library (AID 1117329;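 active = compound raises insulin release from rat beta cells at 5 mM glucose, no numeric limit stated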; also: reference of the scale not given here). Particulars: rat INS-1E insulin secretion, at 10 µM, stronger effect = higher value.
Assay [3] is described as follows: growth inhibition of GSK3B-pretreated HCT116 cells – cell-based, CellTiter-Glo, 0.2 to 20 µM (AID 1117336;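 active = compounds lowering colon cancer cell viability after pretreatment blocking the GSK3B kinase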). Particulars: HCT116 viability after GSK3B inhibitor, at 20 µM, stronger effect = higher value. A general note: In ATP-based viability assays light output follows the ATP content of the culture.
Assay [4] can be described thus: inhibition of endothelial tube formation, primary screen, imaging, VEGF stimulated, CD31 staining, tube area, NPC library (AID 1117340;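 active = compound that reduces growth-factor-driven endothelial tube area in a mixed cell culture, no cutoff stated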). The following applies: VEGF-stimulated ADSC/ECFC co-culture, at 10 µM, stronger effect = higher value.
Assay [5] is described as follows: GLP1 release stimulators, primary, NCI-H716, NPC library (AID 1117341;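 active = compound raises GLP1 secretion from the human gut endocrine cells, with no numeric limit stated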; also: reference of the scale not given here). Particulars: NCI-H716 cells, at 10 µM, stronger effect = higher value.
A short description of assay [6]: HCT116 colon cancer cell growth inhibition, primary screen, CellTiter-Glo luminescence, NPC library (AID 1117342;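 active = compounds that lower survival of HCT116 colon cancer cells in the luminescence readout, no numeric limit stated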). Particulars: at 20 µM (top of the series).
The nature of assay [7]: reduced SW480 viability measured with CellTiter-Glo, NPC library, primary (AID 1117343;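 active = compounds that lower viability of the colon cancer cells in the luminescence readout, with no numeric limit stated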). The following applies: CellTiter-Glo luminescence; at 20 µM (top of the series).
Assay [8] is described as follows: NPC library primary testing for decreased DLD-1 cell viability via CellTiter-Glo (AID 1117346;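 active = compounds that lower survival of DLD-1 colon cancer cells in the luminescence readout, no cutoff given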). The following applies: DLD-1 viability, CellTiter-Glo luminescence; at 20 µM (top of the series).

Active and inactive are the calls of the source. Rule as the data show it, unless noted: active = nuclear beta-catenin stimulation mostly above about 4.2% (no sharp cut-off); inactive = mostly below about 10%.

Turning to `COc1ccc([C@@H]2CC(=O)c3c(O)cc(O[C@@H]4O[C@H](CO[C@@H]5O[C@@H](C)[C@H](O)[C@@H](O)[C@@H]5O)[C@@H](O)[C@H](O)[C@@H]4O)cc3O2)cc1O`, the nuclear beta-catenin stimulation in assay [1] (at 10 µM) is 1.6% (inactive); in assay [1] (stimulation, at 2 µM), 2.4%. Also, in assay [2], the insulin secretion stimulation is -0.9% (inactive). Also, the viability decrease in assay [3] is -10.2% (inactive). Moreover, the tube area decrease in assay [4] was -4.7% (inactive). Besides, in assay [5], the GLP1 secretion stimulation was -1% (inactive). Also, the inhibition of viability in assay [6] is -1.6% (inactive). Besides, the viability decrease (inhibition) in assay [7] is -2.4% (inactive); in assay [8] it was 41.4% (inactive).

As for `Nc1nc(-c2ccccc2)c(Br)c(=O)[nH]1`, the nuclear beta-catenin stimulation in assay [1] (at 10 µM) is 3.6% (inactive); in assay [1] (stimulation, at 2 µM), 2.1%. Besides, the insulin secretion stimulation in assay [2] was -0.7% (inactive). In addition, the viability decrease in assay [3] is -50.3% (inactive). In addition, the tube area decrease in assay [4] was 17% (inactive). For the same molecule, the GLP1 secretion stimulation in assay [5] is 3.9% (inactive). In addition, in assay [6], the inhibition of viability was -10.9% (inactive). Moreover, the figures for the viability decrease (inhibition) in assay [7] and in assay [8] were 11.9% (inactive) and 0.7% (inactive), respectively.

For the molecule `CCCCCCCCCCCCCCCC[n+]1ccccc1`, the nuclear beta-catenin stimulation in assay [1] (at 10 µM) is -2.9% (inactive); in assay [1] (stimulation, at 2 µM), 5.4%. The insulin secretion stimulation in assay [2] was 46% (active). The viability decrease in assay [3] was 56% (active). Further, in assay [4], the tube area decrease was 104% (active). The GLP1 secretion stimulation in assay [5] is 72.8% (active). The inhibition of viability in assay [6] was 112% (active). In addition, the viability decrease (inhibition) was 112% (active) in assay [7] and 60.9% (active) in assay [8].

Consider `CCCCCC=CCC=CCCCCCCCC(=O)OCC`, for which the nuclear beta-catenin stimulation is 1.6% (inactive) in assay [1] (at 10 µM) and -0.5% in assay [1] (stimulation, at 2 µM). The insulin secretion stimulation in assay [2] was -1.8% (inactive). In addition, the viability decrease in assay [3] was -40% (inactive). Besides, the tube area decrease in assay [4] is 7.8% (inactive). The GLP1 secretion stimulation in assay [5] is 8.5% (inactive). In addition, the inhibition of viability in assay [6] was 17.5% (inactive). For the same molecule, the viability decrease (inhibition) is 30.9% (inactive) in assay [7] and 54.5% (active) in assay [8].

On to `Cc1ccccc1N1CCN(CCc2nnc3n2CCCC3)CC1`, for which the nuclear beta-catenin stimulation was -0.3% (inactive) in assay [1] (at 10 µM) and 0% in assay [1] (stimulation, at 2 µM). Also, the insulin secretion stimulation in assay [2] was 0.9% (inactive). Further, the viability decrease in assay [3] was 25.8% (inactive). In assay [4], the tube area decrease was -13.2% (inactive). For the same molecule, the GLP1 secretion stimulation in assay [5] was 0.9% (inactive). Further, the inhibition of viability in assay [6] was 6.7% (inactive). Further, the viability decrease (inhibition) in assay [7] is 4.9% (inactive); in assay [8], 7.3% (inactive).

Take `O=S(O)CO`: the nuclear beta-catenin stimulation in assay [1] (at 10 µM) was 2.1% (inactive); in assay [1] (stimulation, at 2 µM), 0.9%. Also, in assay [2], the insulin secretion stimulation was 0.6% (inactive). Moreover, the viability decrease in assay [3] is -7.1% (inactive). For the same molecule, the tube area decrease in assay [4] was 9.9% (inactive). Also, the GLP1 secretion stimulation in assay [5] is -1.1% (inactive). The inhibition of viability in assay [6] was -0.4% (inactive). The figures for the viability decrease (inhibition) in assay [7] and in assay [8] were -0.9% (inactive) and 2.7% (inactive), respectively.

Consider `CC(C)(C)CC(C)(C)c1ccc(O)c(-n2nc3ccccc3n2)c1`, for which the nuclear beta-catenin stimulation in assay [1] (at 10 µM) is 1.5% (inactive); in assay [1] (stimulation, at 2 µM), 1.1%. Besides, the insulin secretion stimulation in assay [2] was -1% (inactive). The viability decrease in assay [3] is 13.1% (inactive). Further, in assay [4], the tube area decrease was 23.9% (inactive). Further, the GLP1 secretion stimulation in assay [5] is -1.5% (inactive). Further, the inhibition of viability in assay [6] was -8.9% (inactive). Besides, the viability decrease (inhibition) in assay [7] was 82.6% (active); in assay [8], 22.1% (inactive).

With `CCN(CC)S(=O)(=O)c1ccc(C(=O)O)cc1`, the nuclear beta-catenin stimulation in assay [1] (at 10 µM) was 1.6% (inactive); in assay [1] (stimulation, at 2 µM), 0.7%. The insulin secretion stimulation in assay [2] was -2.1% (inactive). Also, the viability decrease in assay [3] is -8.6% (inactive). Further, the tube area decrease in assay [4] was 8.6% (inactive). Besides, the GLP1 secretion stimulation in assay [5] is -3.2% (inactive). For the same molecule, the inhibition of viability in assay [6] was -14.7% (inactive). Also, the viability decrease (inhibition) was 40% (inactive) in assay [7] and 7.45% (inactive) in assay [8].

On to `CN1CCN(N)CC1`, for which the nuclear beta-catenin stimulation in assay [1] (at 10 µM) was 1.1% (inactive); in assay [1] (stimulation, at 2 µM) it was 0.7%. Moreover, the insulin secretion stimulation in assay [2] was 1.5% (inactive). Besides, in assay [3], the viability decrease was -1.2% (inactive). Besides, the tube area decrease in assay [4] is -7.3% (inactive). Further, in assay [5], the GLP1 secretion stimulation was 0.5% (inactive). Further, in assay [6], the inhibition of viability was 0.1% (inactive). For the same molecule, the viability decrease (inhibition) was -13.8% (inactive) in assay [7] and 10.2% (inactive) in assay [8].

For the molecule `COC(=O)c1cc(Cl)ccc1OC`, the nuclear beta-catenin stimulation in assay [1] (at 10 µM) is -0.1% (inactive); in assay [1] (stimulation, at 2 µM) it was -1.6%. In assay [2], the insulin secretion stimulation is 1.5% (inactive). Also, the viability decrease in assay [3] is 1.2% (inactive). Further, the tube area decrease in assay [4] is -13.8% (inactive). Besides, the GLP1 secretion stimulation in assay [5] is 2.6% (inactive). In addition, in assay [6], the inhibition of viability was 8.2% (inactive). The values for the viability decrease (inhibition) in assay [7] and in assay [8] were -4.7% (inactive) and 0.3% (inactive), respectively.

As for `NC(=Nc1ccccc1)Nc1ccccc1`, the nuclear beta-catenin stimulation was 0.2% (inactive) in assay [1] (at 10 µM) and 1.4% in assay [1] (stimulation, at 2 µM). In addition, the insulin secretion stimulation in assay [2] is 13.9% (inactive). The viability decrease in assay [3] was 24.6% (inactive). In assay [4], the tube area decrease is 10.1% (inactive). The GLP1 secretion stimulation in assay [5] was 2.8% (inactive). Further, the inhibition of viability in assay [6] was -1% (inactive). Also, the viability decrease (inhibition) in assay [7] was 77.3% (active); in assay [8], 75.2% (active).

Take `NC(=O)COCCN1CCN(C(c2ccccc2)c2ccc(Cl)cc2)CC1` (centres undefined): the nuclear beta-catenin stimulation in assay [1] (at 10 µM) was -0.4% (inactive); in assay [1] (stimulation, at 2 µM), 1.4%. The insulin secretion stimulation in assay [2] is 1.7% (inactive). In addition, the viability decrease in assay [3] is -1.7% (inactive). In assay [4], the tube area decrease was 9.8% (inactive). In addition, the GLP1 secretion stimulation in assay [5] was 2.2% (inactive). In addition, in assay [6], the inhibition of viability was 7.4% (inactive). Besides, the viability decrease (inhibition) in assay [7] was -24.9% (inactive); in assay [8], -5.9% (inactive).

Regarding `CCOCCn1c(C2CCN(CCc3ccc(C(C)(C)C(=O)O)cc3)CC2)nc2ccccc21`, the nuclear beta-catenin stimulation in assay [1] (at 10 µM) is -0.1% (inactive); in assay [1] (stimulation, at 2 µM), 1.3%. The insulin secretion stimulation in assay [2] was -0.3% (inactive). The viability decrease in assay [3] was -2.4% (inactive). Also, the tube area decrease in assay [4] is 3.7% (inactive). In addition, the GLP1 secretion stimulation in assay [5] was -2.2% (inactive). Also, the inhibition of viability in assay [6] was -1.6% (inactive). Besides, the viability decrease (inhibition) in assay [7] is -6.3% (inactive); in assay [8] it was -10.2% (inactive).

As to `CCN[C@@H]1C[C@H](N)[C@@H](OC2OC(CN)=CCC2N)[C@H](O)[C@H]1O[C@H]1OC[C@](C)(O)[C@H](NC)[C@H]1O` (some centres undefined), the nuclear beta-catenin stimulation in assay [1] (at 10 µM) is 1.3% (inactive); in assay [1] (stimulation, at 2 µM), 0%. In addition, in assay [2], the insulin secretion stimulation is 0.5% (inactive). Also, the viability decrease in assay [3] is -7.4% (inactive). In addition, in assay [4], the tube area decrease was 0.9% (inactive). For the same molecule, the GLP1 secretion stimulation in assay [5] is -0.5% (inactive). Also, the inhibition of viability in assay [6] is -2.2% (inactive). Also, the viability decrease (inhibition) was -1.7% (inactive) in assay [7] and 3.7% (inactive) in assay [8].

Take `O=C(COCCOCCOCC(=O)Nc1c(I)cc(I)c(C(=O)O)c1I)Nc1c(I)cc(I)c(C(=O)O)c1I`: the nuclear beta-catenin stimulation is 0.1% (inactive) in assay [1] (at 10 µM) and -1.8% in assay [1] (stimulation, at 2 µM). Further, the insulin secretion stimulation in assay [2] was 2.45% (inactive). For the same molecule, the viability decrease in assay [3] is -23.9% (inactive). The tube area decrease in assay [4] was -2.4% (inactive). In addition, in assay [5], the GLP1 secretion stimulation is -3.2% (inactive). The inhibition of viability in assay [6] was -13.4% (inactive). Further, the viability decrease (inhibition) was -37.4% (inactive) in assay [7] and -13.3% (inactive) in assay [8].

For `CCOC(=O)OCC/C(SC(=O)OCC)=C(\C)N(C=O)Cc1cnc(C)nc1N`, the nuclear beta-catenin stimulation in assay [1] (at 10 µM) is 1.8% (inactive); in assay [1] (stimulation, at 2 µM), 0.3%. Besides, the insulin secretion stimulation in assay [2] is 1.5% (inactive). For the same molecule, in assay [3], the viability decrease was 2.5% (inactive). The tube area decrease in assay [4] was -11% (inactive). Also, the GLP1 secretion stimulation in assay [5] is 2.9% (inactive). Besides, the inhibition of viability in assay [6] was -0.4% (inactive). Besides, the viability decrease (inhibition) in assay [7] was -22.7% (inactive); in assay [8], -10.1% (inactive).
